Molecules are shown by their SMILES. Among all 48,000 compounds or so, about 13,000 (27%) showed an effect of 50% or more. Some of the results follow.

For the assay, the system named is Wolbachia pipientis. In words: Anti-Wolbachia Cell-Based Screen. More on the design: scale not given: in the data most compounds retested in dose-response had high values. The following applies: 5 µM. In kind it is functional.
With `CCOCC(=O)NC(C)Cc1ccccc1Br` (centres undefined), the “Percent Effect” value was -9.65%.
For `COc1ccc(CCN)cc1-c1ccc(S(C)(=O)=O)cc1` the value was -7.949%.
As to `CC(C)NC(=O)[C@H]1C[C@H]2NCCO[C@@H]2C1`, the “Percent Effect” value was 34.99%.
The value for `CC(Cn1cncn1)NCc1ccc2nonc2c1` (centres undefined) was -26.41%; that for `Cc1noc([C@]23COC[C@H]2CN(C(C)C)C3)n1.O=C(O)C(F)(F)F` was -9.217%.
The value for `COc1cc(N2CC[C@@H]3OCCN(C)[C@H]3CC2)ncn1` was 94.65%; that for `Cc1cccc(CN2CC[C@@H]3[C@@H]2CCN3Cc2cccs2)n1.O=C(O)C(F)(F)F.O=C(O)C(F)(F)F` was 102.2%.
For `O=c1c2ccccc2cnn1Cc1cncn1C1CC1` the value was 94.68%; for `CC(=O)N1CC2(CCNCC2)c2cc(Cl)ccc21.Cl`, 94.12%.
As to `Cc1cccc(CN2CC3C[C@]3(NC(=O)c3ccoc3)C2)n1` (some centres undefined), the “Percent Effect” value is recorded as -6.434%.
The value for `Cc1oc(-c2ccco2)nc1CC(=O)N1CCN(CC(C)O)CC1` (centres undefined) was 16.55%; that for `COCCN1C[C@@H]2OCCN(c3ccnc(N(C)C)n3)[C@@H]2C1` was 104.4%.
The value for `CO[C@@H]1CN(Cc2scnc2C)[C@@H]2CCCO[C@@H]21.O=C(O)C(F)(F)F.O=C(O)C(F)(F)F` was -11.47%.
For `CC(=O)N1CCC2(CC1)c1ncc(-c3cccnc3)n1CCN2C` the value was 84.46%.
As for `CS(=O)(=O)N1CCN(CC2CC2)c2ncccc2C1`, the “Percent Effect” value was 6.456%.
`CN1CCN([C@@H]2CN(C(=O)c3ccnnc3)[C@@H]3CCCO[C@H]23)CC1`: the “Percent Effect” value stood at -8.561%.
For the compound `CCCNC(=O)c1cn(C(C)(C)C)c2ncccc12`, the “Percent Effect” value was 115.3%.
For `Cc1nc(CN2CCO[C@@H]3CC(COc4ccccn4)C[C@H]32)cs1.O=C(O)C(F)(F)F.O=C(O)C(F)(F)F` (some centres undefined) the value was 94.34%; for `O=C(N1CCCO1)[C@]12COC[C@H]1CN(Cc1cccnc1)C2.O=C(O)C(F)(F)F.O=C(O)C(F)(F)F`, 2.039%.
The value for `CCN1C(=O)C2(CCCCC2)NC12CCSCC2` was -2.409%; that for `COCCN1C[C@H]2CC[C@@H]1CN(Cc1ccc3ccccc3n1)C2` was 26.94%.
The value for `Cc1cc(O)nc(C2CCCNC2)n1.Cl` (centres undefined) was 166.7%.
With `O=C(COc1ccc(Cl)cc1Cl)N1CCCSCC1CN1CCOCC1` (centres undefined), the “Percent Effect” value was -6.318%.
For the compound `CC[C@H]1CN2CC[C@H]1C[C@@H]2CNC(=O)Nc1cccc(C#N)c1`, the “Percent Effect” value is listed as 1.181%.
The value for `CN(C)[C@@H]1CN(Cc2cnn(C)c2)[C@@H]2COC[C@H]12.O=C(O)C(F)(F)F.O=C(O)C(F)(F)F.O=C(O)C(F)(F)F` was -10.13%.
For `O=C(c1c[nH]c(=O)c(Cl)c1)N1C[C@@H]2CC[C@H](C1)N(CC1CCC1)C2`, the “Percent Effect” value came out at 97.45%.
Turning to `COc1ncccc1CN1C[C@H]2CCN(C(C)C)C[C@H]2C1.O=C(O)C(F)(F)F.O=C(O)C(F)(F)F`, the “Percent Effect” value was found to be 108.8%.
For `Cn1cc(CN2C[C@H]3CCC[C@@]3(COc3cccnc3)C2)cn1` the value was 95.98%; for `N#Cc1cccc(C(=O)NS(=O)(=O)c2ccc(C#N)c(Cl)c2)c1`, -1.961%.
On to `COCC(=O)NC(C)Cc1cccc(Br)c1` (centres undefined), for which the “Percent Effect” value was -14.37%.
The value for `Cc1nnc([C@H]2CC[C@@H]3[C@@H](CCN3Cc3c(C)noc3C)O2)o1` was 0.6834%.
The value for `CCc1ccc(OCC(=O)N2CCN(CC)CC2)cc1` was -2.93%.
The value for `O=S(=O)(c1ccccc1)N1C[C@@H]2CCN[C@@H]2C1` was -39.01%; that for `CN(Cc1ccccc1)c1ncccc1CNC1CN2CCC1CC2` (centres undefined) was -8.195%; that for `CC(Cn1ccnc1)NCc1ccc2nonc2c1` (centres undefined) was -7.482%.
As to `Cc1cc(C)nc(Nc2ccc(C3CCCCN3)cn2)n1` (centres undefined), the “Percent Effect” value was 126%.
For `COCCCN1CCCC12CCN(c1ncccn1)CC2.O=C(O)C(F)(F)F` the value was 8.313%.
The value for `CC(=O)c1cn(CC(=O)N2CCC3(CC2)OCCO3)c2ccccc12` was -19.35%.
The value for `O=C(c1cn(Cc2ccccc2)c2ncccc12)N1CCCCC1` was 137.3%.
`CCn1ccnc1CN1CCCN(C(=O)Cc2csc(C)n2)CC1`: the “Percent Effect” value was determined as 120.7%.
The value for `O=C(NC[C@H]1C[C@@H]2CCN1C[C@@H]2CN1CCOCC1)Nc1ccsc1` was 0.8179%; that for `CC(C)=CCN1C[C@H]2CC[C@@H]1CN(S(=O)(=O)c1cccnc1)C2` was -24.05%.
For `CNCCc1nc2cc(Cl)ccc2[nH]1.Cl.Cl` the value was 8.686%; for `Cl.O=C(N1CCOCC1)N1CCCC2(CCCNC2)C1` (centres undefined), -22.36%.
With `CNC(=O)[C@H]1C[C@@H]2CN(c3cc(OC)ncn3)C[C@@H]2N1C(C)C`, the “Percent Effect” value was -9.424%.
Regarding `CCc1cc(CNCc2ccccc2N(C)C2CCN(C)CC2)on1`, the “Percent Effect” value was 10.76%.
For `Cc1cc(CN(C)C(=O)CN2CCCC2=O)no1` the value was 135.7%; for `Cc1noc(C)c1CN1C[C@@H]2CCCO[C@@H]2[C@H](NS(C)(=O)=O)C1.O=C(O)C(F)(F)F`, -5.766%.
As for `CCc1ncc(CN2CCC3(CCCN(CC4CCC4)C3)C2)cn1` (centres undefined), the “Percent Effect” value came out at 67.34%.
For `O=S1(=O)N(c2ccccc2)C[C@H](O)[C@]12CCNC2` the value was 107%.
As for `COc1c(CNCCc2c[nH]c3cc(F)ccc23)c(C)nn1C`, the “Percent Effect” value stood at 86.39%.
As to `N#Cc1cccnc1NCCNC(=O)N1CCN2CCCCC2C1` (centres undefined), the “Percent Effect” value is -6.324%.
For `CN1CCC2(COCc3cnc(-c4ccccc4)nc32)C1.O=C(O)C(F)(F)F` (centres undefined) the value was 9.461%; for `COCC1CC2(CCN(c3cccc(C)n3)CC2)CN1C(C)C.O=C(O)C(F)(F)F.O=C(O)C(F)(F)F` (centres undefined), 94.82%; for `O=C(NCc1ccccn1)[C@@H]1COC[C@H]2CNC[C@H]21`, -0.4259%.
The value for `COCCN1CC[C@@H]2CN(Cc3cccnc3OC)C[C@@H]2C1.O=C(O)C(F)(F)F.O=C(O)C(F)(F)F` was 130.6%; that for `Cc1nc(CN2CC[C@H]3[C@H]2CCN3c2ncccn2)cs1.O=C(O)C(F)(F)F.O=C(O)C(F)(F)F.O=C(O)C(F)(F)F` was -7.266%.
The value for `O=C(O)C(F)(F)F.O=C(O)C(F)(F)F.c1cncc(CO[C@H]2CC[C@H]3[C@@H]2OCCN3C2CCOCC2)c1` was -9.441%; that for `CO[C@H]1CN(CC2CC2)[C@@H]2CCCO[C@H]12.O=C(O)C(F)(F)F` was 102.7%; that for `CC[C@@H]1N(CC2CC2)CCC[C@]12CCC(=O)N2.O=C(O)C(F)(F)F` was -18.87%.
Regarding `CCNC(=O)CN1CCSC2(CCCCC2)C1`, the “Percent Effect” value is on record as -30.52%.
For `COc1ccc(C(=O)C2CCCN(CCCn3cccn3)C2)c(OC)c1` (centres undefined) the value was -1.04%; for `CN1CCN(c2ccc(F)cc2C(N)=O)CC1`, 129.8%; for `Cc1ccc(N2CCO[C@H]3CN(Cc4ccccn4)C[C@H]32)nn1.O=C(O)C(F)(F)F.O=C(O)C(F)(F)F.O=C(O)C(F)(F)F`, -12.44%.
`CCN1CCOCC2(CCCN(C(=O)c3conc3C)C2)C1.O=C(O)C(F)(F)F` (centres undefined): the “Percent Effect” value was 89.52%.
For `Cc1ccc(N2CCC3(CN(CCO)CCC3(F)F)C2)nn1.O=C(O)C(F)(F)F` (centres undefined) the value was 100.9%; for `CN(Cc1cncnc1)[C@H]1CN(CC2CC2)[C@@H]2CCCO[C@@H]21.O=C(O)C(F)(F)F.O=C(O)C(F)(F)F`, -10.71%; for `CNC(=O)[C@@H]1C[C@H]2CN(Cc3c(C)noc3C)C[C@H]2N1C(C)C.O=C(O)C(F)(F)F.O=C(O)C(F)(F)F`, -23.54%.
The value for `CC(C)(C)CC(=O)N1C[C@@H]2C[C@H]1CN2.Cl` was -16.89%; that for `CCCn1cc(C(=O)NC(C(=O)O)c2ccccc2C(F)(F)F)c(C)n1` (centres undefined) was 7.837%.
For `Cc1ccc(O[C@@H]2C[C@H]3CN(c4ncc(F)cn4)CCN3C2)cc1.O=C(O)C(F)(F)F.O=C(O)C(F)(F)F` the value was 83.44%.
Turning to `O=C(c1cc(F)cc(F)c1)N1C[C@H]2CNC[C@H]2C1`, the “Percent Effect” value is listed as -1.943%.
The value for `CC[C@H](C)[C@@H](CO)NC(C)Cc1ccc(F)cc1` (some centres undefined) was 95.88%; that for `CC(C)NC(=O)[C@H]1C[C@@H]2[C@@H](C1)OCCN2Cc1ccncc1` was -4.174%.
For `O=C(NCc1ccccn1)[C@@]12CCO[C@@H]1CCN(C1CCCC1)C2.O=C(O)C(F)(F)F.O=C(O)C(F)(F)F` the value was 86.28%.
For `CNC(=O)[C@H]1C[C@@H]2CN(C(=O)c3cncc(C)c3)C[C@@H]2N1C`, the “Percent Effect” value was -44.11%.
For `Cc1nn(CCNC(C)Cn2ccnc2)c(C)c1Cl` (centres undefined) the value was -2.201%; for `Cl.Cl.c1cc(CN2CCO[C@@H]3CNC[C@@H]32)cs1`, -7.592%.
The value for `O=C1CSC(c2ccsc2)c2c(n(C3CCOCC3)[nH]c2=O)N1` (centres undefined) was 12.85%; that for `Cc1noc(C)c1CN1CC[C@@H]2O[C@@H](COCC3CC3)CC[C@@H]21.O=C(O)C(F)(F)F` was -0.7071%.
Turning to `COc1c(CNCCc2c[nH]c3ccccc23)c(C)nn1C`, the “Percent Effect” value is reported as 86.16%.
The value for `CC(=O)N1CCC2(CCN(CC(C)C)C2)C1` (centres undefined) was -12.71%; that for `O=C(c1onc2ccccc12)N1CCC2(CCCNC2)C1` (centres undefined) was 102.5%; that for `O=C(O)C(F)(F)F.O=C(O)C(F)(F)F.c1ccc(O[C@@H]2CC[C@H]3[C@H]2OCCN3CC2CCOCC2)nc1` was -13.85%.
For `O=C(c1ncccn1)N1C[C@@H]2CN(CC3CC3)CCO[C@@H]2C1` the value was -1.954%.
The value for `Cc1cc(C)c(CNc2ncnc3c2cnn3C)c(=O)[nH]1` was -6.133%.
With `O=C1CSC(c2ccc(O)c(Cl)c2)c2c(n(C3CCOCC3)[nH]c2=O)N1` (centres undefined), the “Percent Effect” value is 12.23%.
The value for `CC[C@H](C)[C@@H](CO)NC(C)Cc1ccccc1F` (some centres undefined) was 127.2%; that for `COCCNC(=O)[C@H]1C[C@@H]2CCN(Cc3ccncc3)C[C@H]2O1.O=C(O)C(F)(F)F.O=C(O)C(F)(F)F` was 99.07%.
The value for `CN(C)CCN(Cc1ccco1)C(=O)Cc1cn2ccsc2n1` was 1.866%; that for `Cl.NC(CC1CCCCC1)c1ccccc1` (centres undefined) was -2.613%; that for `Cc1noc(C)c1CN1CCO[C@H]2CN(CC3CC3)C[C@H]21.O=C(O)C(F)(F)F.O=C(O)C(F)(F)F` was -4.425%.
The value for `Cc1oncc1C(=O)N[C@@H]1CN(C2CCC2)C[C@@H]2CCCO[C@@H]21.O=C(O)C(F)(F)F` was 88.41%.
Take `COc1cccc(CC(C)NC(=O)NC(C)C)c1` (centres undefined): the “Percent Effect” value was found to be -4.746%.
The value for `Fc1cnc(N2CC3(CCN(CC4CC4)C3)C2)nc1.O=C(O)C(F)(F)F` was 6.625%.
For `COCCN1CCC2(CC1)C(=O)Nc1ccc(C(=O)NC(C)C)cc12.O=C(O)C(F)(F)F` the value was 101%; for `CC(C)(C)c1cn(C[C@H]2CC3CCN2C[C@@H]3C(=O)NC2CC2)nn1` (some centres undefined), 12.02%; for `COCCNC(=O)c1cn(C(C)(C)C)c2ncccc12`, 1.004%.
The value for `c1cnc(N2CC[C@@H]3[C@@H]2CCN3Cc2cccs2)nc1` was -7.885%.

Values taken from ChEMBL document CHEMBL3988442, “University of Dundee, Small-Polar-MMV Screening Library” (2021).
